The values below come from PubChem BioAssay (Tox21).

“And” between values parts separate entries of the source, which are not always exact repeats. Equal values may be shown once. Records with an inconclusive call do not appear. Where a call stands in place of a potency, no number is given. The source made the active and inactive calls. Calls follow the shape of the dose curve; as a rule, active = well fitted cell-killing curve with a large enough effect in the repeat runs; inconclusive = weak or mixed curves, or effect the other way; inactive = flat fitted curve, though single readings scatter.
Potency is read from the fitted curve at half-maximal effect.

This test is described as follows: Nuclear factor erythroid 2-related factor 2/antioxidant responsive element (Nrf2/ARE) small molecule agonists: qHTS cell viability counter screen in human keratinocytes (AID 1919968). Also: nearly all actives have a fitted effect of over 55% in size. The conditions noted are these: KeratinoSens HaCaT ARE cells viability, CellTiter-Fluor, 24 h; series mostly up to 92.4 µM; activity change, negative = cytotoxicity: at the top concentration. The method in brief: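 KeratinoSens HaCaT cells, 1,500/well, preincubated 5 h, then exposed to compounds in DMSO for 23 h at 37 C/5% CO2. Viability read as CellTiter-Fluor fluorescence after 1 h, in the same wells as the ARE-luciferase read.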
On to `Oc1ccc(C(c2ccc(O)cc2)(C(F)(F)F)C(F)(F)F)cc1`, for which the Potency was 38.4 µM (active) and 54.5 µM (active). On to `O=C(Nc1ccc(Br)cc1)c1cc(Br)cc(Br)c1O`, for which the Potency is 6.09 µM (active) and 6.11 µM (active) and 7.5 µM (active). As for `c1ccc2c(c1)CCCC2`, the Potency result is “inactive”. As for `CC(=[OH+])/C=C(/C)[O-].CC(=[OH+])/C=C(\C)[O-].CC(=[OH+])/C=C(\C)[O-].[Al]`, the “activity change, negative = cytotoxicity” value was 1.41% (inactive).

Regarding `CCCCCCI`, the “activity change, negative = cytotoxicity” value is -0.637% (inactive). With `Oc1ccccc1Cl`, the Potency result was “inactive”.

Take `Oc1cc(Cl)ccc1Cl`: the Potency entry is “inactive”.

As to `CC(C)(C)C(=O)Cl`, the “activity change, negative = cytotoxicity” value was 4.51% (inactive). Consider `NNC(=S)NN`, for which the Potency is 6.28 µM (active) and 30.6 µM (active). The same measure, in the same setting: the result for `O=[N+]([O-])c1ccc([As](=O)(O)O)cc1` reads “inactive”. `O=C(O)C(F)(F)C(F)(F)C(F)(F)C(F)(F)C(F)(F)C(F)(F)C(F)(F)C(F)(F)F`: the “activity change, negative = cytotoxicity” value was -14.1% (inactive). The same measure, in the same setting: in the case of `C=CC1CC=CCC1` (stereo not given) it was -2.64% (inactive). `ClC1C(Cl)C(Cl)C(Cl)C(Cl)C1Cl` (stereo not given): the Potency entry was “inactive”. The same measure, in the same setting: in the case of `Cc1cccc([N+](=O)[O-])c1` it was “inactive”. Take `NC(=O)CF`: the “activity change, negative = cytotoxicity” value was 5.97% (inactive).

For `O=C(O)C1C2CCC(O2)C1C(=O)O` (stereo not given), the Potency result was “inactive”. Still for that read-out and setting: in the case of `COC(=O)c1ccccc1C(=O)OC` it was “inactive”; in that of `Cc1ccccc1O`, “inactive”. Consider `CCC12COCN1COC2`, for which the Potency entry was “inactive”.

Turning to `C[Si](Cn1cncn1)(c1ccc(F)cc1)c1ccc(F)cc1`, the Potency result was “inactive”. Regarding `Cc1ccccc1CCl`, the “activity change, negative = cytotoxicity” value was 0.365% (inactive). On the same count and under the same terms, in the case of `N#Cc1cc([N+](=O)[O-])ccc1N` it was -14.3% (inactive); in that of `O=Cc1ccc(Cl)cc1Cl`, 4.5% (inactive). On to `CCOC(=O)CC(SP(=S)(OC)OC)C(=O)OCC` (stereo not given), for which the Potency result is “inactive”. Same read-out and setting: in the case of `NCC(O)c1ccc(O)cc1` (stereo not given) it was “inactive”.
